Laboratory results: article PMC12820563, “FoxP3 forms a head-to-head dimer in vivo and stabilizes its multimerization on adjacent microsatellites”
In all, about 16,000 sequences were measured (“rpm ratio (pull-down/input)”: median about 0.5, highest 2% from about 5.5 on). Many of the other results were omitted from the sample, so the highest values are more common in it than they were.

Each sequence was assayed against T1, MBP-FoxP3dN (Mus musculus, UniProt Q99JB6 188-423) (assay: PD-seq (MBP pull-down with sequencing); 20 mM Tris-HCl pH 7.5, 100 mM NaCl, 1.5 mM MgCl2, 0.4 uM protein, 0.1 uM dsDNA library, 30 min, room temperature, amylose pull-down; high values mean tight binding). Settings: protein: recombinant; tags: His6-MBP; chain copies: 2; dsDNA, one strand shown.
T1 sequence: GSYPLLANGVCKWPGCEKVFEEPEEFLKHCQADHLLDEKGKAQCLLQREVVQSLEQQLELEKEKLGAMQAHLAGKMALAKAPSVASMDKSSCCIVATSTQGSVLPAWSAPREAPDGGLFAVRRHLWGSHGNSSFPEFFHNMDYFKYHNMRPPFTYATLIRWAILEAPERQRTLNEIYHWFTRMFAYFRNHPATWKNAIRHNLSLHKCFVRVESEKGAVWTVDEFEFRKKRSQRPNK
In short: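 The N-terminus-lacking fragment of mouse FoxP3 or FoxP1 carried a His6-MBP tag and was expressed in E. coli. At 0.4 µM it was incubated with 0.1 µM Klenow-filled degenerate double-stranded DNA library for 30 min at room temperature in Tris pH 7.5 buffer with NaCl and MgCl2, and complexes were caught on amylose resin, washed three times, released with proteinase K, PCR-barcoded and Illumina-sequenced. Binding is reads-per-million enrichment of pull-down over input with replicates pooled.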
With “GATGATTGTTCTCCCAGCTGATGAATTTACTTTCTCGAGTAAACAAATTTTCCTAATCTTTCTGTTCAAGCGCCATCTAC” the binding signal was 1.32 RPM ratio (pull-down/input).
“GATGATTGTTCTCCCAGCTGATGAATTTTCTTTGTCGAGTAAACAAATTTTCCTAATCTTTCTGTTCAAGCGCCATCTAC” was tested, and the binding signal was 1.15 RPM ratio (pull-down/input).
“GATGATTGTTCTCCCAGCTGATGAATTTGCCGCCTCGAGTAAACAAATTTTCCTAATCTTTCTGTTCAAGCGCCATCTAC” was tested, and the binding signal was 0.88 RPM ratio (pull-down/input).
In the case of “GATGATTGTTCTCCCAGCTGATGAATTGTTCCATTCGAGTAAACAAATTTTCCTAATCTTTCTGTTCAAGCGCCATCTAC”, the binding signal is reported as 0.579 RPM ratio (pull-down/input).
In the case of “GATGATTGTTCTCCCAGCTGATGAATTAGAGATGTCGAGTAAACAAATTTTCCTAATCTTTCTGTTCAAGCGCCATCTAC”, the binding signal is reported as 0.424 RPM ratio (pull-down/input).
With “GATGATTGTTCTCCCAGCTGATGAATTTGCAGCTTCGAGTAAACAAATTTTCCTAATCTTTCTGTTCAAGCGCCATCTAC” the binding signal was 1.22 RPM ratio (pull-down/input).
With “GATGATTGTTCTCCCAGCTGATGAATTAGCGCATTCGAGTAAACAAATTTTCCTAATCTTTCTGTTCAAGCGCCATCTAC” the binding signal was 7.23 RPM ratio (pull-down/input).
In the case of “GATGATTGTTCTCCCAGCTGATGAATTTTGTGTATCGAGTAAACAAATTTTCCTAATCTTTCTGTTCAAGCGCCATCTAC”, the binding signal is reported as 6.55 RPM ratio (pull-down/input).
With “GATGATTGTTCTCCCAGCTGATGAATTGTGCATCTCGAGTAAACAAATTTTCCTAATCTTTCTGTTCAAGCGCCATCTAC” the binding signal was 8.03 RPM ratio (pull-down/input).
In the case of “GATGATTGTTCTCCCAGCTGATGAATTTTATGCATCGAGTAAACAAATTTTCCTAATCTTTCTGTTCAAGCGCCATCTAC”, the binding signal is reported as 1.54 RPM ratio (pull-down/input).
With “GATGATTGTTCTCCCAGCTGATGAATTTCCGCATTCGAGTAAACAAATTTTCCTAATCTTTCTGTTCAAGCGCCATCTAC” the binding signal was 6.24 RPM ratio (pull-down/input).
For “GATGATTGTTCTCCCAGCTGATGAATTTTTGACATCGAGTAAACAAATTTTCCTAATCTTTCTGTTCAAGCGCCATCTAC”, the binding signal was 0.524 RPM ratio (pull-down/input).
In the case of “GATGATTGTTCTCCCAGCTGATGAATTTGTGTTTTCGAGTAAACAAATTTTCCTAATCTTTCTGTTCAAGCGCCATCTAC”, the binding signal is reported as 5.24 RPM ratio (pull-down/input).
With “GATGATTGTTCTCCCAGCTGATGAATTTAGACCGTCGAGTAAACAAATTTTCCTAATCTTTCTGTTCAAGCGCCATCTAC” the binding signal was 0.5 RPM ratio (pull-down/input).
“GATGATTGTTCTCCCAGCTGATGAATTGAGGCCGTCGAGTAAACAAATTTTCCTAATCTTTCTGTTCAAGCGCCATCTAC” was tested, and the binding signal was 0.905 RPM ratio (pull-down/input).
With “GATGATTGTTCTCCCAGCTGATGAATTGGGCCGGTCGAGTAAACAAATTTTCCTAATCTTTCTGTTCAAGCGCCATCTAC” the binding signal was 0.372 RPM ratio (pull-down/input).
With “GATGATTGTTCTCCCAGCTGATGAATTCTCATGTTCGAGTAAACAAATTTTCCTAATCTTTCTGTTCAAGCGCCATCTAC” the binding signal was 0.416 RPM ratio (pull-down/input).
For “GATGATTGTTCTCCCAGCTGATGAATTGTTTGCTTCGAGTAAACAAATTTTCCTAATCTTTCTGTTCAAGCGCCATCTAC”, the binding signal was 6.19 RPM ratio (pull-down/input).
In the case of “GATGATTGTTCTCCCAGCTGATGAATTTCGTGCATCGAGTAAACAAATTTTCCTAATCTTTCTGTTCAAGCGCCATCTAC”, the binding signal is reported as 1.22 RPM ratio (pull-down/input).
For “GATGATTGTTCTCCCAGCTGATGAATTCTGTTAGTCGAGTAAACAAATTTTCCTAATCTTTCTGTTCAAGCGCCATCTAC”, the binding signal was 5.31 RPM ratio (pull-down/input).
With “GATGATTGTTCTCCCAGCTGATGAATTTGTATTTTCGAGTAAACAAATTTTCCTAATCTTTCTGTTCAAGCGCCATCTAC” the binding signal was 4.85 RPM ratio (pull-down/input).
For “GATGATTGTTCTCCCAGCTGATGAATTCCAGCATTCGAGTAAACAAATTTTCCTAATCTTTCTGTTCAAGCGCCATCTAC”, the binding signal was 4.11 RPM ratio (pull-down/input).
In the case of “GATGATTGTTCTCCCAGCTGATGAATTGTTCTTGTCGAGTAAACAAATTTTCCTAATCTTTCTGTTCAAGCGCCATCTAC”, the binding signal is reported as 0.412 RPM ratio (pull-down/input).
With “GATGATTGTTCTCCCAGCTGATGAATTGGCCCTCTCGAGTAAACAAATTTTCCTAATCTTTCTGTTCAAGCGCCATCTAC” the binding signal was 0.358 RPM ratio (pull-down/input).
“GATGATTGTTCTCCCAGCTGATGAATTACGTTGCTCGAGTAAACAAATTTTCCTAATCTTTCTGTTCAAGCGCCATCTAC” was tested, and the binding signal was 1.14 RPM ratio (pull-down/input).
“GATGATTGTTCTCCCAGCTGATGAATTTATGATGTCGAGTAAACAAATTTTCCTAATCTTTCTGTTCAAGCGCCATCTAC” was tested, and the binding signal was 3.91 RPM ratio (pull-down/input).
“GATGATTGTTCTCCCAGCTGATGAATTGTTTTCGTCGAGTAAACAAATTTTCCTAATCTTTCTGTTCAAGCGCCATCTAC” was tested, and the binding signal was 3.95 RPM ratio (pull-down/input).
“GATGATTGTTCTCCCAGCTGATGAATTATTACATTCGAGTAAACAAATTTTCCTAATCTTTCTGTTCAAGCGCCATCTAC” was tested, and the binding signal was 0.591 RPM ratio (pull-down/input).
In the case of “GATGATTGTTCTCCCAGCTGATGAATTGCGGCATTCGAGTAAACAAATTTTCCTAATCTTTCTGTTCAAGCGCCATCTAC”, the binding signal is reported as 7.34 RPM ratio (pull-down/input).
“GATGATTGTTCTCCCAGCTGATGAATTTAGCCCGTCGAGTAAACAAATTTTCCTAATCTTTCTGTTCAAGCGCCATCTAC” was tested, and the binding signal was 1.59 RPM ratio (pull-down/input).
“GATGATTGTTCTCCCAGCTGATGAATTCGGCAAGTCGAGTAAACAAATTTTCCTAATCTTTCTGTTCAAGCGCCATCTAC” was tested, and the binding signal was 1.34 RPM ratio (pull-down/input).
For “GATGATTGTTCTCCCAGCTGATGAATTTTGATGTTCGAGTAAACAAATTTTCCTAATCTTTCTGTTCAAGCGCCATCTAC”, the binding signal was 3.91 RPM ratio (pull-down/input).
“GATGATTGTTCTCCCAGCTGATGAATTTATCGCCTCGAGTAAACAAATTTTCCTAATCTTTCTGTTCAAGCGCCATCTAC” was tested, and the binding signal was 1.07 RPM ratio (pull-down/input).
With “GATGATTGTTCTCCCAGCTGATGAATTTTATTTATCGAGTAAACAAATTTTCCTAATCTTTCTGTTCAAGCGCCATCTAC” the binding signal was 6.95 RPM ratio (pull-down/input).
In the case of “GATGATTGTTCTCCCAGCTGATGAATTATGTTATTCGAGTAAACAAATTTTCCTAATCTTTCTGTTCAAGCGCCATCTAC”, the binding signal is reported as 7.23 RPM ratio (pull-down/input).
In the case of “GATGATTGTTCTCCCAGCTGATGAATTGATGCATTCGAGTAAACAAATTTTCCTAATCTTTCTGTTCAAGCGCCATCTAC”, the binding signal is reported as 6.87 RPM ratio (pull-down/input).
In the case of “GATGATTGTTCTCCCAGCTGATGAATTAGTGTTGTCGAGTAAACAAATTTTCCTAATCTTTCTGTTCAAGCGCCATCTAC”, the binding signal is reported as 3.93 RPM ratio (pull-down/input).
In the case of “GATGATTGTTCTCCCAGCTGATGAATTTGCGGCATCGAGTAAACAAATTTTCCTAATCTTTCTGTTCAAGCGCCATCTAC”, the binding signal is reported as 1.14 RPM ratio (pull-down/input).
For “GATGATTGTTCTCCCAGCTGATGAATTTTTGGTGTCGAGTAAACAAATTTTCCTAATCTTTCTGTTCAAGCGCCATCTAC”, the binding signal was 0.396 RPM ratio (pull-down/input).
In the case of “GATGATTGTTCTCCCAGCTGATGAATTGGTTATTTCGAGTAAACAAATTTTCCTAATCTTTCTGTTCAAGCGCCATCTAC”, the binding signal is reported as 3.1 RPM ratio (pull-down/input).
With “GATGATTGTTCTCCCAGCTGATGAATTTTGTTCCTCGAGTAAACAAATTTTCCTAATCTTTCTGTTCAAGCGCCATCTAC” the binding signal was 1.64 RPM ratio (pull-down/input).
For “GATGATTGTTCTCCCAGCTGATGAATTTTTTGTGTCGAGTAAACAAATTTTCCTAATCTTTCTGTTCAAGCGCCATCTAC”, the binding signal was 0.531 RPM ratio (pull-down/input).
For “GATGATTGTTCTCCCAGCTGATGAATTCAGCATCTCGAGTAAACAAATTTTCCTAATCTTTCTGTTCAAGCGCCATCTAC”, the binding signal was 6.49 RPM ratio (pull-down/input).
“GATGATTGTTCTCCCAGCTGATGAATTCGTCCGTTCGAGTAAACAAATTTTCCTAATCTTTCTGTTCAAGCGCCATCTAC” was tested, and the binding signal was 0.459 RPM ratio (pull-down/input).
With “GATGATTGTTCTCCCAGCTGATGAATTTTTGCTGTCGAGTAAACAAATTTTCCTAATCTTTCTGTTCAAGCGCCATCTAC” the binding signal was 0.548 RPM ratio (pull-down/input).
